T cruzi growth-1 = T. cruzi proliferation inhibition; T. cruzi beta-gal in NIH3T3, GalScreen luminescence, 90 h; 77,000 tested, 5.9% active; inhibition, % at 8.34 µM; AID 624255;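 active means mean inhibition above about 93%, with at least 55% of replicates each passing it, limit read from the data, passing the limit was not always enough; inconclusive means only one of those two conditions holds; inactive means neither condition holds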
Pf Dd2 inh = inhibitors of Plasmodium falciparum Dd2 growth; P. falciparum Dd2 growth, SYBR Green, 72 h; active compounds read low; activity change, % at 10 µM; 94,000 tested, 2.3% active; AID 1159554; in the data active means activity change below about -80%; inconclusive means no clear call, values can overlap the other calls
C diff growth = inhibitors of Clostridium difficile growth; Clostridium difficile clinical isolate growth, OD600, 24 h; active compounds read low; growth activity, negative = inhibition, % at 16 µg/mL (by protocol); 86,000 tested, 0.25% active; AID 1259249;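 active means mean growth activity at or below -80% and every replicate also at or below -80%; inconclusive means mean at or below -80% but some replicate above -80%; inactive means mean growth activity above -80%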;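 further: 0% = DMSO wells and -100% = levofloxacin 16 µg/mL wells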
T cruzi growth-2 = inhibitors of T. cruzi proliferation | inhibition, % at 8.35 µM | 5,600 tested, 72% active | AID 651739 | shares compounds with T cruzi growth-1 | T. cruzi beta-gal in NIH3T3, GalScreen luminescence, 90 h;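 active means mean replicate inhibition above about 95% and at least 55% of replicates individually reaching it, limit read from the data; inconclusive means only one of the two criteria is met; inactive means neither criterion is met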
T cruzi growth-3 = blocks T. cruzi growth in NIH3T3 host cells | shares compounds with T cruzi growth-1 | T. cruzi beta-gal in NIH3T3, GalScreen luminescence, 90 h | inhibition, % at 2.09 µM | 5,600 tested, 21% active;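 active means mean inhibition above about 95%, with at least 55% of replicates also reaching it, limit read from the data; inconclusive means meets just one of the two conditions; inactive means meets neither condition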;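 further: plate controls were neutral control median for no effect and positive control median for full effect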
NIH3T3 tox = NIH/3T3 (mouse) viability loss; cytotoxicity (signal decrease), % at 8.35 µM; shares compounds with T cruzi growth-1; NIH/3T3 viability, CellTiter-Glo ATP luminescence, 90 h; 5,600 tested, 14% active;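 active means mean signal decrease across replicates above about 35% based on untreated-well scatter, with enough replicates individually passing, limit read from the data; inconclusive means no rule stated though some were filed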;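 further: 0% = median of neutral control wells and 100% = median of positive control wells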
3T3 cytotox 2 = kills mouse NIH/3T3 fibroblasts. 5,600 tested, 56% active. shares compounds with T cruzi growth-1. NIH/3T3 viability, CellTiter-Glo ATP luminescence, 90 h. AID 651744. inhibition, % at 24.9 µM;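 active means mean loss of cell viability signal at or above a set limit, and enough replicates individually reaching it; inconclusive means meets only the mean limit or only the replicate share; inactive means meets neither condition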;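 further: 0% = median of neutral control wells and 100% = median of positive control wells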
* marks the source's active call; other numbers are inactive results. The list is not random: actives were taken first. Their share in the collection is about 6.8%.

COc1ccccc1-c1ccc([C@@H]2[C@@H](CO)N3CCCCN(C(=O)CN4CCOCC4)C[C@H]23)cc1 was read as T cruzi growth-1 32, Pf Dd2 inh -17 and C diff growth -5.
For O=C(NCCN1CCCCC1)[C@H]1N[C@H]2c3ccc(-c4ccncc4)c(=O)n3C[C@H]2[C@@H]1CO the results were T cruzi growth-1 102*, Pf Dd2 inh -1, C diff growth -3, T cruzi growth-2 -43, T cruzi growth-3 -1, NIH3T3 tox -5 and 3T3 cytotox 2 -21.
`CN(C)C(=O)c1cccc(-c2ccc([C@@H]3[C@H]4CN(Cc5cccnc5)CCCCN4[C@H]3CO)cc2)c1` gave T cruzi growth-1 53, Pf Dd2 inh 7 and C diff growth -4.
`C[C@H](CO)N1C[C@H](C)[C@H](CN(C)C(=O)c2ccccn2)Oc2ncc(C3=CCCCC3)cc2C1=O` gave T cruzi growth-1 58, Pf Dd2 inh 1 and C diff growth 0.
Screening O=C(C[C@@H]1CC[C@H](NC(=O)Cc2cccnc2)[C@@H](CO)O1)Nc1ccc(-c2ccccc2)cc1 returned T cruzi growth-1 -39 and Pf Dd2 inh -16.
CCC(=O)N1CCCCN2[C@H](CO)[C@@H](c3ccc(-c4cccc(C(=O)N(C)C)c4)cc3)[C@@H]2C1 was read as T cruzi growth-1 -7, Pf Dd2 inh 22 and C diff growth -4.
C[C@@H]1CCCCO[C@H](CN(C)S(=O)(=O)c2ccc(Cl)cc2)[C@H](C)CN([C@H](C)CO)C(=O)c2cc(NC(=O)CCC(F)(F)F)ccc2O1 was read as T cruzi growth-1 99*, Pf Dd2 inh -42, C diff growth -3, T cruzi growth-2 106*, T cruzi growth-3 34, NIH3T3 tox 14 and 3T3 cytotox 2 30*.
`O=C(Nc1cc(F)ccc1F)N1CCCCN2[C@H](CO)[C@H](c3ccc(-c4cncnc4)cc3)[C@H]2C1` gave T cruzi growth-1 112*, Pf Dd2 inh 9, C diff growth -7, T cruzi growth-2 107*, T cruzi growth-3 25, NIH3T3 tox -3 and 3T3 cytotox 2 -16.
`C[C@H](CO)N1C[C@H](C)[C@H](CN(C)Cc2cccc(O)c2)OCc2cn(nn2)CCCC1=O` gave T cruzi growth-1 inconclusive, Pf Dd2 inh 1, C diff growth 2, T cruzi growth-2 -13, T cruzi growth-3 4, NIH3T3 tox -3 and 3T3 cytotox 2 -6.
CCCN(C)C[C@@H]1Oc2cc(C#Cc3ccccc3F)ccc2S(=O)(=O)N([C@@H](C)CO)C[C@H]1C was read as T cruzi growth-1 inconclusive, Pf Dd2 inh -48, C diff growth 2, T cruzi growth-2 107*, T cruzi growth-3 79, NIH3T3 tox 11 and 3T3 cytotox 2 105*.
For CC=Cc1ccc2n(c1=O)C[C@@H]1[C@@H](CO)[C@H](C(=O)NCC(F)(F)F)[C@H]2N1C(=O)C1CCC1 (mixture of isomers) the results were T cruzi growth-1 37, Pf Dd2 inh 6 and C diff growth 2.
Screening COc1cccc(S(=O)(=O)N[C@@H]2CC[C@@H](CCn3cc(-c4ccccn4)nn3)O[C@@H]2CO)c1 returned T cruzi growth-1 108*, Pf Dd2 inh -21, C diff growth 8, T cruzi growth-2 49, T cruzi growth-3 -10, NIH3T3 tox 13 and 3T3 cytotox 2 23.
For CCCC(=O)Nc1ccc2c(c1)C(=O)N(C)C[C@H](OC)[C@@H](C)CN(Cc1ccccn1)[C@@H](C)CO2 the results were T cruzi growth-1 14 and Pf Dd2 inh -9.
CNC(=O)C[C@@H]1CC[C@H]2[C@H](COc3ccc(NC(=O)c4ccc5c(c4)OCO5)cc3C(=O)N2C)O1 was read as T cruzi growth-1 75, Pf Dd2 inh -1 and C diff growth 3.
`O=C(Nc1cc(F)ccc1F)N1C[C@@H]2[C@H](c3ccccc31)[C@@H](CO)N2CC1CCCC1` gave T cruzi growth-1 -9, Pf Dd2 inh -33 and C diff growth 18.
`C[C@@H]1CN([C@H](C)CO)S(=O)(=O)c2ccc(C#CCN(C)C)cc2O[C@@H]1CN(C)C(=O)C1CCC1` gave T cruzi growth-1 72, Pf Dd2 inh 7 and C diff growth -1.
`CCCNC(=O)N1[C@H](CO)[C@H](c2ccc(C3=CCCC3)cc2)[C@@H]1CN(C)C(C)=O` gave T cruzi growth-1 23, Pf Dd2 inh 4 and C diff growth 4.
For C[C@H](CO)N1C[C@H](C)[C@@H](CN(C)C)Oc2ccc(NC(=O)Cc3cn(C)c4ccccc34)cc2CC1=O the results were Pf Dd2 inh -3 and C diff growth -3.
For C[C@H](CO)N1C[C@H](C)[C@H](CN(C)Cc2cccc(C(=O)O)c2)Oc2cc(C3=CCCC3)ccc2S1(=O)=O the results were T cruzi growth-1 35, Pf Dd2 inh -1 and C diff growth 3.
For COc1ccc(CN(C)C[C@H]2OCCCC[C@H](C)Oc3ccc(NS(=O)(=O)c4ccc(Cl)cc4)cc3C(=O)N([C@@H](C)CO)C[C@@H]2C)cc1 the results were T cruzi growth-1 inconclusive, Pf Dd2 inh -41, C diff growth 6, T cruzi growth-2 101*, T cruzi growth-3 37, NIH3T3 tox 6 and 3T3 cytotox 2 104*.
Screening Cc1ccccc1S(=O)(=O)N1CCCCN2[C@H](C1)[C@H](c1ccc(C#CCN(C)C)cc1)[C@@H]2CO returned T cruzi growth-1 98*, Pf Dd2 inh -16, C diff growth 4, T cruzi growth-2 110*, T cruzi growth-3 47, NIH3T3 tox 22 and 3T3 cytotox 2 83*.
O=C(Cc1ccccn1)N1CC(=O)N2[C@H](CO)[C@H](c3ccc(C#CC4CCCC4)cc3)[C@H]2C1 was read as Pf Dd2 inh -38 and C diff growth -10.
Screening C/C=C/c1ccc([C@H]2[C@@H](CO)N(CC3CCCC3)C23CN(C(=O)CC)C3)cc1 returned Pf Dd2 inh -27 and C diff growth -5.
Screening COC(=O)C[C@@H]1C[C@@H]2c3cc(NC(=O)Nc4ccc(C(F)(F)F)cc4)ccc3O[C@@H]2[C@H](CO)O1 returned T cruzi growth-1 95, Pf Dd2 inh 21 and C diff growth 2.
